Our source for the inhibition values is PubChem BioAssay AID1850 (Southern Research Specialized Biocontainment Screening …, 2009).

The campaign covered roughly 310,000 compounds. About 1,000 (0.32%) were called active. How the calls were made is not given here. A selection follows. Results with a measured potency or affinity are listed apart.

This assay is described as follows: PhoP regulon inhibitors, Salmonella typhi PhoP promoter GFP reporter, confirmatory (AID 1850).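 Further: 0% = induced wells with vehicle and 100% = uninduced wells.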 Conditions: fluorescence, 4 h, at 50 µM, active compounds read high.
Consider `COc1ccc2cc(CN(Cc3cccnc3)Cc3nnnn3Cc3ccccc3)c(=O)[nH]c2c1`, for which the inhibition is -1.66% (inactive).
For the compound `CCOC(=O)CSc1c(-c2ccc(Cl)cc2)[nH]c2ccccc12`, the inhibition is -5.57% (inactive).
Regarding `CC1(C)CC(=O)C=C(Nc2ccc(C(=O)O)c(O)c2)C1`, the inhibition was -4.27% (inactive).
On to `N#C/C(=C\c1cn(CCOc2ccccc2)c2ccccc12)C(=O)NCc1cccs1`, for which the inhibition is -5.68% (inactive).
To `COc1ccnc(Oc2ccc(C)cc2)c1C#N` belongs 5.63% (inactive); to `Cc1ccc(C)c(SCC(=O)NCC(c2ccco2)N2CCCCC2)c1` (centres undefined), 19.8% (inactive).
As for `COc1ccc(NS(=O)(=O)c2cccc(C(=O)NNC(=O)c3cncc(Br)c3)c2)cc1`, the inhibition is 11.8% (inactive).
Consider `COc1ccccc1N1CCN(C(=O)/C=C/c2cccs2)CC1`, for which the inhibition is -0.34% (inactive).
Consider `Cc1cc(NS(=O)(=O)c2ccc(NC(=O)Nc3cccc(C(F)(F)F)c3)cc2)no1`, for which the inhibition was -2.04% (inactive).
As for `Cc1cc(NS(=O)(=O)c2ccc(NC(=O)Nc3ccccc3)cc2)no1`, the inhibition was -1.36% (inactive).
`CCCN1C(=O)c2ccccc2NC1c1cc(OC)c(OC)c(OC)c1` (centres undefined): the inhibition was 4.01% (inactive).
In the case of `CCN1c2ccccc2NC2C1C(C(C)=O)C(=O)N2c1ccc(Cl)cc1` (centres undefined), the inhibition was -5.05% (inactive).
Regarding `COc1ccc(-c2[nH]ncc2-c2nc(C)cs2)c(O)c1`, the inhibition is -0.79% (inactive).
Take `Cc1ccc(OCC(O)Cn2c(=N)n(Cc3ccccc3)c3ccccc32)cc1` (centres undefined): the inhibition was -18.7% (inactive).
On to `N=c1n(Cc2ccccc2)c2ccccc2n1CC(O)COc1ccccc1` (centres undefined), for which the inhibition is -2.26% (inactive).
In the case of `COc1ccc(OCC(O)Cn2c(=N)n(Cc3ccccc3)c3ccccc32)cc1` (centres undefined), the inhibition was 10.7% (inactive).
For the compound `Cc1cccc(OCC(O)Cn2c(=N)n(Cc3ccccc3)c3ccccc32)c1` (centres undefined), the inhibition was -11.7% (inactive).
Turning to `Cc1ccn2cc(-c3cccc(NS(C)(=O)=O)c3)nc2c1`, the inhibition was -0.47% (inactive).
To `CN(C)c1cccc(C(=O)OCC(=O)Nc2ccccc2-c2ccccc2)c1` belongs -5.83% (inactive); to `Cc1ccc(OCCNC(=O)CCC(=O)N2CCOCC2)cc1`, 1.97% (inactive); to `CNCc1c(OCc2ccc(F)cc2)ccc2ccccc12`, 20.5% (inactive).
Consider `CNCc1c(OCc2ccccc2)ccc2ccccc12`, for which the inhibition was 15.5% (inactive).
With `Cc1cc(C)c2nc(C)cc(Nc3ccc(C(=O)NCCO)cc3)c2c1`, the inhibition is 1.42% (inactive).
With `COc1ccc2oc(C(=O)OCC(=O)N3CC(C)OC(C)C3)c(C)c2c1` (centres undefined), the inhibition was 1.14% (inactive).
`O=C1C=C(Nc2cccc3cccnc23)c2ccccc2C1=O`: the inhibition is 1.58% (inactive).
For `O=C1C=C(Nc2ccccc2C(=O)O)c2ccccc2C1=O` the value was 8.73% (inactive); for `CCOC(=O)c1ccc(NC2=CC(=O)C(=O)c3ccccc32)cc1`, 0.12% (inactive).
For the compound `Cc1ccc(NC2=CC(=O)C(=O)c3ccccc32)cc1`, the inhibition was 5.69% (inactive).
In the case of `CS(=O)(=O)N(CC(=O)N1CCC(C(N)=O)CC1)C1CCCCC1`, the inhibition is -1.33% (inactive).
For the compound `CCOC(=O)Cc1csc(NC(=O)c2ccc3ncsc3c2)n1`, the inhibition was -6% (inactive).
As to `COc1ccc(-n2nc(C(=O)NCC(=O)NCc3ccccc3OC)c3ccccc3c2=O)cc1`, the inhibition was 8.47% (inactive).
On to `OCCN1CCN(c2nc(NCc3ccco3)c3ccccc3n2)CC1`, for which the inhibition was 3.47% (inactive).
Turning to `c1ccc(N2CCN(c3nc(NCc4ccco4)c4ccccc4n3)CC2)cc1`, the inhibition is 13.6% (inactive).
As for `c1ccc(CN2CCN(c3nc(N4CCOCC4)c4ccccc4n3)CC2)cc1`, the inhibition is -3.61% (inactive).
Regarding `OCCNc1nc(N2CCN(Cc3ccccc3)CC2)nc2ccccc12`, the inhibition is 1.64% (inactive).
For the compound `O=C(NC(=S)N1CCN(c2ccc([N+](=O)[O-])cc2)CC1)c1ccco1`, the inhibition was -9.69% (inactive).
`CCC1(c2ccccc2)NC(=O)N(CC(=O)Nc2nnc(C3CC3)s2)C1=O` (centres undefined): the inhibition was -9.36% (inactive).
For `COc1ccc(OC)c2[nH]c(=O)c(CCNS(=O)(=O)c3ccc(C)cc3)cc12` the value was 7.93% (inactive); for `C#CCOCCOCCOCCNc1nc(N2CCN(C(=O)[C@H]([C@@H](C)CC)n3cc([C@@H](N)Cc4ccc(O)cc4)nn3)CC2)nc(N2CCN(C(=O)[C@H](Cc3cc4ccccc4[nH]3)n3cc([C@@H](N)C(C)CC)nn3)CC2)n1` (some centres undefined), 17.7% (inactive); for `C#CCOCCOCCOCCNc1nc(N2CCN(C(=O)[C@H](Cc3ccc(O)cc3)n3cc([C@@H](N)C(C)CC)nn3)CC2)nc(N2CCN(C(=O)[C@H](Cc3cc4ccccc4[nH]3)n3cc([C@@H](N)CC(C)C)nn3)CC2)n1` (some centres undefined), 11% (inactive).
`C#CCOCCOCCOCCNc1nc(N2CCN(C(=O)[C@H]([C@@H](C)CC)n3cc([C@@H](N)CC(C)C)nn3)CC2)nc(N2CCN(C(=O)[C@H](Cc3cc4ccccc4[nH]3)n3cc([C@@H](N)Cc4ccc(O)cc4)nn3)CC2)n1`: the inhibition was -29.1% (inactive).
Regarding `C#CCOCCOCCOCCNc1nc(N2CCN(C(=O)[C@H](CCC(=O)O)n3cc(C(N)Cc4ccc(O)cc4)nn3)CC2)nc(N2CCN(C(=O)[C@H](Cc3cc4ccccc4[nH]3)n3cc(C(N)CC(C)C)nn3)CC2)n1` (some centres undefined), the inhibition is 5.34% (inactive).
In the case of `C#CCOCCOCCOCCNc1nc(N2CCN(C(=O)C(CCC(=O)O)n3cc(C(N)CC(C)C)nn3)CC2)nc(N2CCN(C(=O)C(Cc3cc4ccccc4[nH]3)n3cc(C(N)Cc4ccc(O)cc4)nn3)CC2)n1` (centres undefined), the inhibition was -1.42% (inactive).
For `C#CCOCCOCCOCCNc1nc(N2CCN(C(=O)C(Cc3ccc(O)cc3)n3cc(C(N)CC(C)C)nn3)CC2)nc(N2CCN(C(=O)C(Cc3cc4ccccc4[nH]3)n3cc(C(N)C(C)CC)nn3)CC2)n1` (centres undefined) the value was 18.1% (inactive); for `CCc1ccccc1NNC(=O)c1cc(C)on1`, -26.6% (inactive); for `Cc1cc(OCC(=O)N2CCC(C(=O)O)(c3ccccc3)CC2)c2c(C)c(C)c(=O)oc2c1`, 1.07% (inactive).
For `O=C(Cn1cnc2c(oc3ccccc32)c1=O)N1CCCc2ccccc21`, the inhibition is 1.66% (inactive).
Take `Cc1cc(NC(=O)c2cccc(S(=O)(=O)N3CC(c4ccccc4)CC3=O)c2)no1` (centres undefined): the inhibition was -38.2% (inactive).
With `O=C1CC(C(=O)Nc2ccccc2)S/C(=N\NC(=O)c2ccccc2Cl)N1` (centres undefined), the inhibition was 21.9% (inactive).
